HT1080NT lethal: kills 2HG-producing HT-1080-NT fibrosarcoma cells | actives 1.6% (n = 360,000) | Potency, µM (series often up to 46.1 µM), usual class: cytotoxic | HT-1080-NT fibrosarcoma viability, CellTiter-Glo ATP luminescence, 48 h | AID 686970;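 also: NT is the 2HG producing partner of a matched IDH1 knockdown line; nearly all actives have a fitted effect of over 55% in size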
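A 48-hour cytotoxicity screen used HT-1080-NT cells plated 2 hours before compound delivery. ATP-based CellTiter-Glo luminescence measured viability, normalized to DMSO and no-cell controls.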
HepG2 tox: counter-screen for TGF-b inhibitors: cytotoxicity in HepG2 cells; HepG2 CAGA-GFP viability, ATP luminescence, 18 h; AID 588856; Potency, µM (series often up to 46.1 µM), actives largely listed as cytotoxic; actives 0.76% (n = 410,000)
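CellTiter-Glo luminescence gave cytotoxicity after 18 hours at 37 degrees C. The cells were HepG2 CAGA-GFP in 1% FBS DMEM, stimulated with 500 pg/mL TGF-beta after compound addition. %Activity was normalised to no-cell wells (complete cell-killing) and DMSO (no toxicity), and curves were fitted and classified.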
IL1B secr inh: inflammasome signaling inhibition, IL-1 beta readout; THP-1 LPS/ATP IL-1B secretion, AlphaLISA, 16 h; stronger effect = lower value; activity change, % at 57.5 µM; actives 4.7% (n = 360,000); AID 743279; in the data active = activity change below about -50%; inconclusive = mostly about -30% to -49%
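THP-1 cells pretreated 1 hr with compounds (up to 57.5 uM final), then stimulated with LPS (250 ng/mL final) plus ATP (1.25 mM final); secreted IL-1B measured by AlphaLISA after 16 hr, decreased signal indicating inhibition.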
Giardia killer: Giardia lamblia killing; Giardia lamblia trophozoite viability; activity change, % at 7.66 µM, hits read low; actives 0.15% (n = 340,000); AID 540267; in the data active = activity change below about -80%; inconclusive = between about -30% and that limit;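 also: parasites exposed to compound for two days anaerobically before the ATP read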
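Anaerobic 48 hrs incubation at 37 deg C of 100 trophozoites/well with test compounds; ATPLite 1-Step luminescence, 15-30 min RT, reports cellular ATP as viability.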
HT1080 IDH1KD tx: HT-1080 IDH1 knockdown cell toxicity (counter line); HT-1080 IDH1 knockdown viability, ATP luminescence, 48 h; Potency, µM (doses to about 46.1 µM), actives largely listed as cytotoxic; actives 2% (n = 360,000)
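After a 2 h attachment period, IDH1KD HT-1080 cells took pin-transferred compound for 48 h at 37 °C; ATP-based luminescence after 10 min room-temperature reagent incubation reported viability.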
TGFb SMAD3 inh: blocks TGF-b signaling; AID 588855; HepG2 CAGA-GFP TGF-b/SMAD3 reporter, GFP fluorescence, 18 h; TGF-beta stimulated, 500 pg/mL final; Potency, µM (doses to about 46.1 µM), hits mostly inhibitors; actives 1.2% (n = 410,000); also: nearly all actives have a fitted effect of over 65% in size
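TGF-beta reporter screen: HEPG2 CAGA-GFP, 1% FBS, 500 pg/mL TGF-beta final, 18 h; per-cell GFP summed per well; curves fitted and categorized by class.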
Large screens that a line does not name were inactive. In the library only some 6.5% were active in any assay of this set; here they are far more common. Unless noted, calls follow the shape of the dose curve; as a rule, active = well fitted curve in the direction sought with a large enough effect; inconclusive = small, poorly fitted or top-dose-only effect, or another doubt; inactive = no such curve, though single readings can be large; an effect the other way counts as inactive or inconclusive.

COc1cccc(N=C2SC(CC(=O)Nc3ccccc3)C(=O)N2Cc2ccccn2)c1 (stereo unspecified)	IL1B secr inh -63
Cc1ccc(S(=O)(=O)NCCC(=O)N2CCC(Cc3ccccc3)CC2)cc1	none
COc1ccc(CN2CCC(CO)(CCOc3ccccc3)CC2)c(OC)c1C	HT1080NT lethal inconclusive, IL1B secr inh -104, HT1080 IDH1KD tx inconclusive
O=c1oc2cc(Oc3ccc(C(F)(F)F)cc3[N+](=O)[O-])ccc2c2c1CCC2	none
Cc1nc(C/C(=N\Nc2ccccc2)c2ccc(O)cc2O)cs1	HT1080NT lethal inconclusive, TGFb SMAD3 inh inconclusive
N#Cc1c2ccc(OCC(=O)NCc3ccco3)cc2n2ccccc12	none
Cc1cccc2sc(N(CCN3CCOCC3)C(=O)CCS(=O)(=O)c3ccccc3)nc12	IL1B secr inh -98, TGFb SMAD3 inh inconclusive
CCOC(=O)C1(CCOc2ccccc2)CCN(Cc2cnc(C)[nH]2)CC1	IL1B secr inh -94
CCOC(=O)Nc1ccc2c(c1)N(C(=O)CCN1CCOCC1)c1ccccc1S2	none
CCCCn1c(SCC(=O)Nc2ccccc2C(F)(F)F)nc2ccsc2c1=O	TGFb SMAD3 inh inconclusive
CC(C)(C)c1ccc(-n2nc(C#N)c(Cl)cc2=O)cc1	HT1080NT lethal 7.31µM, HepG2 tox 6.31µM, IL1B secr inh -96.9, HT1080 IDH1KD tx 3.26µM, TGFb SMAD3 inh 7.08µM
CCCC1(CCC)NC(=O)N(CC(=O)Nc2ccc3c(c2)OCCO3)C1=O	none
O=C1CC(c2ccc(Cl)cc2)CC(=O)C1CS(=O)(=O)c1ccccc1 (stereo unspecified)	IL1B secr inh -58
COc1ccc(C(=O)O/N=C2\C(=O)N(C)c3ccccc32)cc1	none
Cc1nn(CC(=O)NCCc2cccs2)c(=O)c2nn(-c3ccccc3)c(C)c12	none
Cc1c(NC(=O)Cc2ccc(F)cc2)cccc1-c1nc2cccnc2s1	none (no result: HT1080NT lethal, IL1B secr inh, Giardia killer, HT1080 IDH1KD tx)
CC(=O)Nc1ccc(-c2ccnc3c2CC(C)(C(=O)NCc2ccco2)O3)cc1 (stereo unspecified)	HT1080NT lethal inconclusive, HT1080 IDH1KD tx 2.59µM (no result: Giardia killer)
COCCCn1c(=O)/c(=C\c2ccccc2OC(F)F)s/c1=C(/C#N)C(=O)N1CCOCC1	IL1B secr inh -69
COC(=O)c1cc(=O)n(CCc2ccc(OC)cc2)c(=Nc2ccc(F)c(Cl)c2)s1	HT1080NT lethal 21µM, HT1080 IDH1KD tx inconclusive, TGFb SMAD3 inh inconclusive (no result: IL1B secr inh)
CC(C)CC1NC(=S)N(C2CCCCC2)C1=O (stereo unspecified)	none
C#CCOCCOCCOCCNc1nc(N2CCN(C(=O)CCCCCCCCCCNC(=O)[C@@H](CCC(=O)O)n3cc(CCCCCN)nn3)CC2)nc(N2CCN(C(=O)CCCCCCCCCCNC(=O)[C@@H](CCC(=O)O)n3cc(CCCCCN)nn3)CC2)n1	TGFb SMAD3 inh inconclusive
O=C(CN1CCCCC1)NC(=O)NC1CCCC1	none
N#C/C(=C\C=C\c1ccccc1[N+](=O)[O-])C(=O)NC1CCCCC1	IL1B secr inh -104, TGFb SMAD3 inh inconclusive
CCCCNC(=O)C1(C)CCN1C(=O)c1ccccc1Br (stereo unspecified)	IL1B secr inh inconclusive (no result: Giardia killer)
COc1ccccc1CNC(=O)Cc1c(C)c2c(cc(C)c3c(C)coc32)oc1=O	none (no result: HT1080NT lethal, IL1B secr inh, Giardia killer, HT1080 IDH1KD tx)
Cc1cccc(OCC(=O)Nc2ccc(S(=O)(=O)Nc3ccccn3)cc2)c1	none
CCOC(=O)c1c(NC(=S)Nc2ccccc2)sc2c1CCN(CC)C2	none
COc1ccc(-n2c(C)cc(C(=O)COC(=O)c3ccc(O)cc3O)c2C)cc1	HT1080NT lethal inconclusive, HT1080 IDH1KD tx inconclusive, TGFb SMAD3 inh inconclusive
COc1cc(C(=O)NCCOc2cc(C)cc(C)c2)cc(OC)c1OC	HT1080NT lethal 12µM, HT1080 IDH1KD tx 7.3µM
O=[N+]([O-])c1ccc(Cl)c(S(=O)(=O)Nc2ccc(-c3ccc(N4CCCC4)nn3)cc2)c1	IL1B secr inh -85
Nc1n[nH]c(N)c1N=Nc1ccc(F)cc1	none
CC(C)c1cccc(-c2csc(C(C)(O)c3cccc(F)c3)n2)c1 (stereo unspecified)	HepG2 tox 15.8µM, HT1080 IDH1KD tx inconclusive, TGFb SMAD3 inh inconclusive (no result: Giardia killer)
Cc1ccc(S(=O)(=O)N2CCN(c3nc(-c4ccncc4)nc4ccccc34)CC2)cc1	none (no result: HepG2 tox, IL1B secr inh, TGFb SMAD3 inh)
O=C(COC(=O)c1ccc(Br)o1)Nc1ccc2[nH]c(=O)[nH]c2c1	none
CC(=O)c1ccc(OCc2cc(C(=O)N3CCC(Oc4ccccc4C)CC3)no2)cc1	TGFb SMAD3 inh inconclusive
Cc1ccc(S(=O)(=O)/N=C/c2ccco2)cc1	none
O=C(/C=C/c1ccc(S(=O)(=O)N2CCOCC2)cc1)NCc1ccc(Cl)cc1	IL1B secr inh -62
O=C(c1ccc(Cl)c([N+](=O)[O-])c1)N(Cc1ccco1)C1CCS(=O)(=O)C1 (stereo unspecified)	none
CCc1ccc(C(=O)COC(=O)CNC(=O)C2CCCCC2)cc1	none
CC(=O)c1c(C)n([O-])c2cc(F)c(F)cc2[n+]1=O	HT1080NT lethal inconclusive, IL1B secr inh -100, Giardia killer inconclusive, HT1080 IDH1KD tx inconclusive
Cc1nn(-c2ccccc2)c(Cl)c1CN(C(=O)CCl)c1ccc(Cl)cc1	HT1080NT lethal 7.3µM, HepG2 tox 7.9µM, IL1B secr inh -113, HT1080 IDH1KD tx 5.2µM, TGFb SMAD3 inh 10µM
CCOc1ccc(NC(=O)COc2ccccc2)c([N+](=O)[O-])c1	Giardia killer inconclusive
CC[n+]1ccccc1/C=C1\Sc2ccc(C)cc2N1C	HT1080NT lethal 23µM, IL1B secr inh -77, HT1080 IDH1KD tx 9.2µM, TGFb SMAD3 inh inconclusive
CC(C)Cc1nnc(NC(=O)CCC(=O)N2CCN(S(=O)(=O)c3ccccc3)CC2)s1	none
COc1cc(/C=N/n2c(-c3ccccc3)n[nH]c2=S)ccc1O	none
COc1c(Cl)cc(Cl)cc1C(=O)Nc1ccc(CN2CCCCC2)cc1	none
CCN(CC)CCCN(C(=O)c1ccco1)c1nc(-c2ccc(C)cc2)cs1	HT1080NT lethal inconclusive, IL1B secr inh -85, HT1080 IDH1KD tx inconclusive, TGFb SMAD3 inh inconclusive
O=C(CCNC(=O)c1ccccc1Cl)Nc1ccc2c(c1)OCCO2	none (no result: Giardia killer)
COc1ccc(CC(NC(C)=O)C(=O)NC2CCN(C(=O)NCc3ccccc3)CC2)cc1 (stereo unspecified)	none
